# Measured values from PubChem BioAssay (NCATS).
# “And” between values parts separate entries of the source, which are not always exact repeats. Equal entries are not always repeated. Records with an inconclusive call do not appear. Where a structure was tested more than once in an assay, its records may differ in their call. The source made the active and inactive calls. Calls come from the whole dose curve; as a rule, active = well fitted curve in the direction sought with a large enough effect; inconclusive = small, poorly fitted or top-dose-only effect, or another doubt; inactive = no such curve, though single readings can be large; an effect the other way counts as inactive or inconclusive.
# Tests used:
# [1] = Viability qHTS for spleen associated tyrosine kinase inhibitor (SYKi) drug resistant MV4-11 cells (AID 1963824); note: nearly all actives have a fitted effect of over 35% in size
# Method in brief: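 SYK-inhibitor-resistant MV4-11 AML cells were seeded at 500 per well onto compound and cultured 72 hours (37 °C, 5% CO2). CellTiter-Glo was then added, and after 10 min at room temperature, luminescence gave viability.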
# [2] = Quantitative highthroughput screen to assess conditional lethalithy of NOMO1 cells grown in RPMI1640 with dialyzed fetal bovine serum (RPMI+ds) (AID 1963877); note: nearly all actives have a fitted effect of over 30% in size;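 for Viability: series mostly up to about 46 µM; 100% = DMSO control wells and 0% = empty wells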
# Method in brief: (§1)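 Each medium arm—HPLM with 10% dialyzed FBS, or RPMI1640 with 5 mM glucose and 10% untreated or dialyzed FBS—was screened against an 11-point, 3-fold compound titration for 48 h at 37 °C, with CellTiter-Glo luminescence as endpoint.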
# [3] = Quantitative highthroughput screen to assess conditional lethalithy of NOMO1 cells grown in Human Plasma-Like Medium with dialyzed fetal bovine serum (HPLM+ds) (AID 1963878); note: nearly all actives have a fitted effect of over 35% in size;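 for Viability: 100% = DMSO wells and 0% = empty wells on each plate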
# Method in brief: as §1
# [4] = Quantitative highthroughput screen to assess conditional lethalithy of P12 Ichikawa cells grown in RPMI1640 with dialyzed fetal bovine serum (RPMI+ds) (AID 1963880); conditions: Potency: P12-Ichikawa viability; note: nearly all actives have a fitted effect of over 35% in size
# Method in brief: as §1
# [5] = Quantitative highthroughput screen to assess conditional lethalithy of P12 Ichikawa cells grown in RPMI1640 with untreated serum (RPMI+s) (AID 1963881); conditions: Potency: viability; note: nearly all actives have a fitted effect of over 35% in size;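 for Viability: series mostly up to about 46 µM; 100% = DMSO wells and 0% = empty wells without cells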
# Method in brief: as §1
# [6] = Quantitative highthroughput screen to assess conditional lethalithy of SEM cells grown in Human Plasma-Like Medium with dialyzed fetal bovine serum (HPLM+ds) (AID 1963882); note: nearly all actives have a fitted effect of over 35% in size
# Method in brief: as §1
# [7] = Quantitative highthroughput screen to assess conditional lethalithy of SEM cells grown in RPMI1640 with unreated serum (RPMI+s) (AID 1963883); note: nearly all actives have a fitted effect of over 35% in size;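 for Viability: 100% = DMSO wells and 0% = empty wells without cells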
# Method in brief: as §1
# [8] = Cellular viability qHTS for adrenocortical cancer (ACC) cell line SW-13 (AID 1963989); conditions: SW-13 ACC cells viability, CellTiter-Glo, 48 h; activity (max response): stronger effect = lower value; note: nearly all actives have a fitted effect of over 65% in size;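 for activity (max response): cells grown in serum-free medium with ITS supplement; % is set by controls: 0 for no effect and ±100 for the full control effect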
# Method in brief: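 Compound titrations (up to 46 uM final, in DMSO) were applied to SW-13 cells for 48 h at 37C/5% CO2. Reading used CellTiter-Glo after 20 min at room temperature; fitted curves yielded IC50 and efficacy.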
# [9] = Cellular viability qHTS for adrenocortical cancer (ACC) cell line NCI-H295R (AID 1963990); note: nearly all actives have a fitted effect of over 60% in size
# Method in brief: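 Readout: CellTiter-Glo luminescence, 20 min RT. Exposure: 48 h, 37C/5% CO2. Cells: NCI-H295R, ITS-DMEM serum-free. Range: up to 46 uM. Analysis: 4PL fit, IC50 plus efficacy.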
# [10] = Quantitative highthroughput screen to assess conditional lethalithy of SEM cells grown in RPMI1640 with dialyzed fetal bovine serum (RPMI+ds) (AID 1963884); note: nearly all actives have a fitted effect of over 35% in size;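 for Viability: series mostly up to about 46 µM; 100% = DMSO control wells and 0% = empty wells without cells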
# Method in brief: as §1
# Potency is the fitted concentration of half-maximal effect.
Compound,Potency [1],Potency [2],Potency [3],Potency [4],Potency [5],Potency [6],Potency [7],Potency [8],Potency [9],Potency [10],activity (max response) [8]
COc1cc2c(NC3CCN(C(C)C)CC3)nc(C3CCCCC3)nc2cc1OCCCN1CCCC1,3.32 µM (active),20.9 µM (active),23.5 µM (active),20.9 µM (active),23.5 µM (active),16.6 µM (active),26.4 µM (active),17.8 µM (active),12.6 µM (active),,
COc1cc2c(Oc3ccc(-c4cnc(Nc5ccc(F)cc5)n(C)c4=O)cc3F)ccnc2cc1OCCCN1CCOCC1,58 nM (active) and 29.5 nM (active),23.5 µM (active),20.9 µM (active),,,0.166 µM (active),1.05 µM (active),15.8 µM (active),3.98 µM (active),0.0833 µM (active),
COCCOc1ccc2c(c1)ncn2-c1ccc2cccc(N3CCC(N)CC3)c2n1,11.6 nM (active) and 16.6 nM (active),18.7 µM (active),14.8 µM (active),,,,0.0935 µM (active),25.1 µM (active),12.6 µM (active),0.0264 µM (active),
CCOC(=O)c1c(C)n(C)c2ccc(O)cc12,7.5 µM (active) and inactive,inactive,inactive,,inactive,,inactive,,,inactive,5.26% (inactive) and -18.4% (inactive)
CN1CCC(CNc2ccc3ncc(-c4cccc(OC(F)(F)F)c4)n3n2)CC1,41.1 nM (active) and 132 nM (active),23.5 µM (active),18.7 µM (active),,,5.9 µM (active),4.69 µM (active),15.8 µM (active),8.91 µM (active),1.32 µM (active),
